ATXN2 expr inh: Primary qHTS for Inhibitors of ATXN expression; AID 1745845, 2022; HEK-293 ATXN2-luciferase reporter, luminescence, 24 h; 0.72% of 360,000 active; Potency, µM (highest dose often 57 µM), inactives show at the top dose activity change, negative = inhibition, most hits filed as inhibitors; also: potency is read from the fitted curve at half-maximal effect; % is scaled to controls: 0 for no effect and ±100 for the full control effect; nearly all actives have a fitted effect of over 55% in size
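qHTS (up to 57 uM final) was run with 24 h compound exposure of reporter cells at 37 °C. Each well was multiplexed: SteadyGlo luminescence measured ATXN2-luciferase expression after a fluorogenic Gly-Phe-AFC viability readout (25 uM final).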
HepG2 tox: qHTS for Inhibitors of TGF-b: Cytotox Counterscreen | HepG2 CAGA-GFP viability, ATP luminescence, 18 h | Potency, µM (titrated, usually from 46.1 µM), inactives show top-dose activity change, negative = cytotoxicity, usual class: cytotoxic | 0.76% of 410,000 active | AID 588856, 2011; also: potency is read from the fitted curve at half-maximal effect
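HepG2 CAGA-GFP cells (1000/well, DMEM with 1% FBS) received compound, then TGF-beta at 500 pg/mL final, and were incubated 18 hours at 37 degrees C. Viability was read by CellTiter-Glo luminescence. Media-only wells were set as complete cell-killing and DMSO as no toxicity.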
TGFb inhibitor: qHTS for Inhibitors of TGF-b; Potency, µM (highest dose often 46.1 µM), for the others: at the highest dose activity, negative = inhibition, hits mostly inhibitors; HepG2 CAGA-GFP TGF-b/SMAD3 reporter, GFP fluorescence, 18 h; TGF-beta stimulated, 500 pg/mL final; 1.2% of 410,000 active; AID 588855, 2011; also: potency is read from the fitted curve at half-maximal effect; % is scaled to controls: 0 for no effect and ±100 for the full control effect; nearly all actives have a fitted effect of over 65% in size
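Inhibition was scored as loss of TGF-beta-induced (500 pg/mL final, 18 hours, 37 degrees C) GFP in HEPG2 cells carrying a CAGA-GFP reporter, in DMEM with 1% FBS. Well GFP was summed per cell; Activity was normalised to unstimulated and stimulated DMSO wells, then concentration-response fitting.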
IL1B secr inh: qHTS for Inhibitors of Inflammasome Signaling: IL-1-beta AlphaLISA Primary Screen. activity change, % at 57.5 µM. AID 743279, 2014. 4.7% of 360,000 active. THP-1 LPS/ATP IL-1B secretion, AlphaLISA, 16 h; active compounds read low; in the data active = activity change below about -50%; inconclusive = mostly about -30% to -49%; also: % is scaled to controls: 0 for no effect and ±100 for the full control effect
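Secreted IL-1B measured by AlphaLISA bead assay after 16 h compound exposure of THP-1 cells; compounds (final up to 57.5 uM) added 1 h before LPS (250 ng/mL) and ATP (1.25 mM) stimulation; lower signal means less secretion.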
S2 tox: Viability Counterscreen for Primary qHTS for Inhibitors of ATXN expression; Potency, µM (titrated, usually from 56.7 µM), most hits filed as cytotoxic; 0.49% of 400,000 active; S2 cells (HEK-293 line with an ATXN2-luciferase reporter) viability, CellTiter-Fluor protease fluorescence, 24 h; AID 651635, 2014; also: potency is read from the fitted curve at half-maximal effect; nearly all actives have a fitted effect of over 40% in size
SK-N-SH 3D tox: qHTS of pediatric cancer cell lines to identify multiple opportunities for drug repurposing: Orthogonal 3D viability screen for SK-N-SH cells | AID 1347135, 2019 | 70% of 65 active | SK-N-SH 3D spheroid viability, PI/Hoechst imaging, 72 h | Potency, µM (doses to about 30.7 µM), most hits filed as inhibitors | shares compounds with ATXN2 expr inh
SJGBM2 3D viab: qHTS of pediatric cancer cell lines to identify multiple opportunities for drug repurposing: Orthogonal 3D viability screen for SJ-GBM2 cells. Potency, µM (highest dose often 30.7 µM), actives largely listed as inhibitors. 80% of 65 active. shares compounds with ATXN2 expr inh. SJ-GBM2 3D spheroid viability, PI/Hoechst imaging, 72 h. AID 1347136, 2019
Daoy spheroid: qHTS of pediatric cancer cell lines to identify multiple opportunities for drug repurposing: Orthogonal 3D viability screen for Daoy cells; shares compounds with ATXN2 expr inh; Daoy 3D spheroid viability, PI/Hoechst imaging, 72 h; Potency, µM (top dose mostly 30.7 µM), actives largely listed as inhibitors; 50% of 65 active
TC32 3D casp: qHTS of pediatric cancer cell lines to identify multiple opportunities for drug repurposing: Orthogonal 3D caspase screen for TC32 cells. shares compounds with ATXN2 expr inh. TC32 3D spheroids, caspase-3/7 fluorescence imaging, 24 h. Potency, µM (doses to about 30.7 µM), hits mostly inhibitors. 30% of 65 active
TC32 spheroid: qHTS of pediatric cancer cell lines to identify multiple opportunities for drug repurposing: Orthogonal 3D viability screen for TC32 cells. shares compounds with ATXN2 expr inh. Potency, µM (titrated, usually from 30.7 µM), most hits filed as inhibitors. AID 1347139, 2019. 60% of 65 active. TC32 3D spheroid viability, PI/Hoechst imaging, 72 h
MG63 spheroid: qHTS of pediatric cancer cell lines to identify multiple opportunities for drug repurposing: Orthogonal 3D viability screen for MG 63 (6-TG R) cells; shares compounds with ATXN2 expr inh; AID 1347140, 2019; 50% of 65 active; MG-63 (6-TG R) 3D spheroid viability, PI/Hoechst imaging, 72 h; Potency, µM (highest dose often 30.7 µM), most hits filed as inhibitors
RD 3D tox: qHTS of pediatric cancer cell lines to identify multiple opportunities for drug repurposing: Orthogonal 3D viability screen for RD cells; shares compounds with ATXN2 expr inh; RD rhabdomyosarcoma 3D spheroid viability, PI/Hoechst imaging, 72 h; Potency, µM (top dose mostly 30.7 µM), hits mostly inhibitors; 50% of 65 active; AID 1347141, 2019
Starred values were filed as active, the others as inactive. The list is a sample of the results. Unless noted, calls follow the shape of the dose curve; as a rule, active = well fitted curve in the direction sought with a large enough effect; inconclusive = small, poorly fitted or top-dose-only effect, or another doubt; inactive = no such curve, though single readings can be large; an effect the other way counts as inactive or inconclusive.

Screening CCN(CC)P(=O)(Nc1ccc([N+](=O)[O-])cc1)c1c(C)nn(CCC#N)c1NC(=O)c1ccc(Cl)cc1Cl (configuration not stated) returned ATXN2 expr inh -21.7%, HepG2 tox -19.7%, TGFb inhibitor inconclusive, IL1B secr inh -7.4 and S2 tox inactive.
CCOC(=O)[C@]12Cc3cc(OC)ccc3[C@H]1N(Cc1ccccc1)C(=O)c1cc(F)c(F)cc12 was read as ATXN2 expr inh -15.2%, HepG2 tox -7.6%, TGFb inhibitor inconclusive, IL1B secr inh -20.9 and S2 tox inactive.
CC(Oc1ccccc1)C(=O)Nc1ccc(C(=O)OCc2cc(=O)n3nc(C4CC4)sc3n2)cc1 (configuration not stated) was read as ATXN2 expr inh -39.7%, HepG2 tox -24.6%, TGFb inhibitor -4.3% and S2 tox inconclusive.
CCNC(=O)C1CCCN(C(=O)c2c(-c3ccccc3)noc2C)CC1 (configuration not stated) was read as ATXN2 expr inh 13.1%, HepG2 tox 6.1%, TGFb inhibitor 1.5%, IL1B secr inh 9.6 and S2 tox inconclusive.
Screening CC(/C=C(\C)Nc1ccccc1)=Nc1ccccc1 returned ATXN2 expr inh -5.0%, HepG2 tox -9.0%, TGFb inhibitor -17.0%, IL1B secr inh 0.0 and S2 tox inactive.
Screening CN1CCC(N(C)c2nc(-c3ccccc3)nc3ccccc23)CC1 returned ATXN2 expr inh inconclusive, HepG2 tox -47.2%, TGFb inhibitor -11.3% and S2 tox inactive.
For COc1ccc(-c2cc(=Nc3ccccc3)c3cc(C)ccc3o2)cc1 the results were HepG2 tox -22.4%, TGFb inhibitor inconclusive, IL1B secr inh -5.8 and S2 tox inactive.
For COc1ccc(OCC(=O)Nc2ccc(Cl)cc2C(=O)c2ccccc2)cc1 the results were ATXN2 expr inh -8.0%, HepG2 tox -12.7%, TGFb inhibitor 6.3%, IL1B secr inh 58.7 and S2 tox inactive.
For O=C1NCCN(Cc2cccc(Oc3ccccc3)c2)C1CC(=O)N1CCCCC1 (configuration not stated) the results were ATXN2 expr inh 1.5%, HepG2 tox -25.7%, TGFb inhibitor inconclusive, IL1B secr inh -4.2 and S2 tox inconclusive.
Screening Cc1c(C(=O)NCc2ccc3c(c2)OCO3)cnn1-c1ncc2c(n1)-c1ccccc1CC2 returned S2 tox inactive.
Screening C[C@@H]1C[C@@H]([C@H](O)CC2CC(=O)NC(=O)C2)C(=O)[C@@H](C)C1 returned ATXN2 expr inh 1.26µM*, HepG2 tox -25.1%, TGFb inhibitor 1µM*, IL1B secr inh -57.6*, S2 tox inconclusive, SK-N-SH 3D tox inconclusive, SJGBM2 3D viab 1.02µM*, Daoy spheroid inconclusive, TC32 3D casp inactive, TC32 spheroid inconclusive, MG63 spheroid inconclusive and RD 3D tox inconclusive.
COc1ccc2[nH]cc(CCN=C(NC(=O)c3ccccc3OC)Nc3nc(C)cc(C)n3)c2c1 was read as ATXN2 expr inh -34.8%, HepG2 tox -22.9%, TGFb inhibitor inconclusive and S2 tox inactive.
Screening Cc1cccc(-n2c(/C=C/c3c[nH]c4ccccc34)nc3ccccc3c2=O)c1 returned ATXN2 expr inh -17.4%, HepG2 tox -8.4%, TGFb inhibitor -20.0% and S2 tox inactive.
Screening Cc1cc(C(C#N)c2ccc(Cl)cc2)c(Cl)cc1NC(=O)c1cc(I)cc(I)c1O (configuration not stated) returned ATXN2 expr inh inconclusive, HepG2 tox -57.1%, TGFb inhibitor inconclusive, IL1B secr inh 1.8 and S2 tox inconclusive.
For Fc1ccc(N2CCN(c3ncnc4c3nc3n4CCCCC3)CC2)cc1 the results were ATXN2 expr inh -15.3%, HepG2 tox 3.3%, TGFb inhibitor inconclusive and S2 tox inactive.
c1ccc(CCN2CCCC2)cc1 was read as HepG2 tox -1.1% and TGFb inhibitor 1.5%.
Screening CC(=O)c1cccc(NC(=O)CCn2c(=O)oc3ccccc32)c1 returned ATXN2 expr inh 13.4%, HepG2 tox -52.1%, TGFb inhibitor 2.6%, IL1B secr inh 0.5 and S2 tox inactive.
`COc1cccc(N2CCN(C(=O)Cn3c(=O)oc4ccccc43)CC2)c1` gave ATXN2 expr inh -8.9%, HepG2 tox -23.9%, TGFb inhibitor -2.3%, IL1B secr inh 23.9 and S2 tox inactive.
For CCCCCn1c(N)c(C(=O)NCc2cccs2)c2nc3ccccc3nc21 the results were ATXN2 expr inh -16.8%, HepG2 tox -3.0%, TGFb inhibitor -8.3%, IL1B secr inh -15.5 and S2 tox inactive.
For CN1CC[C@@]2(C)c3cc(O)ccc3N(C)C12 (some centres not stated) the results were HepG2 tox -105.8% and TGFb inhibitor inconclusive.
For C[C@H]1CN([C@@H](C)CO)C(=O)c2cccc(NC(=O)c3ccc(-c4nccs4)cc3)c2O[C@@H]1CN(C)C(=O)Nc1cccc2ccccc12 the results were ATXN2 expr inh -2.3%, HepG2 tox -1.1%, TGFb inhibitor 13.2%, IL1B secr inh 0.0 and S2 tox inactive.
For Cc1ccc2[nH]c(C)c(CCNCc3ccco3)c2c1 the results were HepG2 tox -33.5%, TGFb inhibitor -3.2%, IL1B secr inh -23.8 and S2 tox inactive.
`O=C(NC1CCCCCC1)c1ccc[nH]c1=S` gave ATXN2 expr inh 23.5%, HepG2 tox 1.8%, TGFb inhibitor inconclusive, IL1B secr inh -5.6 and S2 tox inactive.
